# Reference: publication PMC7862700, “An all-to-all approach to the identification of sequence-specific readers for epigenetic DNA modifications on cytosine”
# Columns and labels:
# Assay in all cases: DAPPL (digital affinity profiling via proximity ligation, sequencing); 10 mM Tris-HCl pH 7.5, 50 mM NaCl, 1 mM DTT, 4% glycerol, room temperature, 30 min; GST-TFs on glutathione beads, 16-mer random dsDNA library, 0.1% formaldehyde crosslink after washing; high values mean tight binding
# Conditions in all cases: protein: recombinant; tags: N-terminal GST; dsDNA, one strand shown
# [1] = target: ETV5 (Homo sapiens, UniProt P41161 1-510)
# ETV5, sequence (P41161 whole entry, the tested form may be a part): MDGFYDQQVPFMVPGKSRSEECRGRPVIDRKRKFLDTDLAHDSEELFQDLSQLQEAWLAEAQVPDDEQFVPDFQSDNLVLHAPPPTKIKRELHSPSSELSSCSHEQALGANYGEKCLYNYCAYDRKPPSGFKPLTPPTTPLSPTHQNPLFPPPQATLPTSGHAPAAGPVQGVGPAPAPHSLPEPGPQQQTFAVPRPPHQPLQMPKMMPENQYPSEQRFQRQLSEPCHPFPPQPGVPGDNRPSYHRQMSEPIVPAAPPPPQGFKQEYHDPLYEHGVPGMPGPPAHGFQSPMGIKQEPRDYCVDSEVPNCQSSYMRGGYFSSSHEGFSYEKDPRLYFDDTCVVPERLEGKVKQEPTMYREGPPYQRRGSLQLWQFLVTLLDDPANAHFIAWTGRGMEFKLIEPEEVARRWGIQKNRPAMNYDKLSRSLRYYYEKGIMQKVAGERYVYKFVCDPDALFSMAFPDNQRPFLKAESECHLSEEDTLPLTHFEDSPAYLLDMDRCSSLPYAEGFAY
# In short: (§1)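 Pools were built from human transcription factors expressed in yeast as GST fusions, captured on glutathione beads and DNA-barcoded, along with a tag-only sample. Incubation with 200 nmole of a 16-mer random double-stranded DNA library lasted 30 min at room temperature in Tris/NaCl/DTT/glycerol buffer, and was followed by washing, 0.1% formaldehyde crosslinking, proximity ligation, PCR amplification and Illumina NextSeq500 sequencing. Binding signal is the quotient of each hexamer's read frequency for a factor and its frequency for the tag-only sample.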
# [2] = target: ELF4 (Homo sapiens, UniProt Q99607 1-663)
# ELF4, sequence (Q99607 whole entry): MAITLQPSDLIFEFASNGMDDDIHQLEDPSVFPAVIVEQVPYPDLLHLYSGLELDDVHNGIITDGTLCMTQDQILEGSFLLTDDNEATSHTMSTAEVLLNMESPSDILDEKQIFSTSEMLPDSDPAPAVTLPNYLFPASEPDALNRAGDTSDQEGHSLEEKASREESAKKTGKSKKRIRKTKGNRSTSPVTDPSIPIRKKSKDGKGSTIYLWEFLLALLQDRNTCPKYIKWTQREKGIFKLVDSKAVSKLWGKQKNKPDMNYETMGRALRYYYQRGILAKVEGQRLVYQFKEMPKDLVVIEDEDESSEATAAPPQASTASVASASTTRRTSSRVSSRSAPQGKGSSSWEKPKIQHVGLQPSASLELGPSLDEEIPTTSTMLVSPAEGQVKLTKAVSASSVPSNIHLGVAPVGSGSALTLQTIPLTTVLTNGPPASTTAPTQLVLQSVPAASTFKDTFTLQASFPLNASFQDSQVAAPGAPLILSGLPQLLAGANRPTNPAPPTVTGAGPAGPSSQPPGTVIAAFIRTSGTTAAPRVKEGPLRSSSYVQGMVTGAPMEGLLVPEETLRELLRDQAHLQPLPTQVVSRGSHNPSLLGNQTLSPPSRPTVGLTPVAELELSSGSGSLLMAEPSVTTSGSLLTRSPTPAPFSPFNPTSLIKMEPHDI
# In short: as §1
# [3] = target: T1, ETV2 (Homo sapiens, UniProt O00321 1-342)
# T1 sequence: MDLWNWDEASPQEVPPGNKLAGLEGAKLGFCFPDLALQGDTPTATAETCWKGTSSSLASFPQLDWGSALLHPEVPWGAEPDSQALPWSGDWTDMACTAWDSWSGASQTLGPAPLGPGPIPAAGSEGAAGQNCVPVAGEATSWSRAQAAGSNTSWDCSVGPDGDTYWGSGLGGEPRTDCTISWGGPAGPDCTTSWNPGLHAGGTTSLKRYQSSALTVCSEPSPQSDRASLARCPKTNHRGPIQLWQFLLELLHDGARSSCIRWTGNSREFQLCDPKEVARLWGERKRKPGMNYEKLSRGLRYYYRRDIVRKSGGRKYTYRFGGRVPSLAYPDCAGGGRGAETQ
# In short: as §1
# [4] = target: T2, ELF3 (Homo sapiens, UniProt P78545 1-371)
# T2 sequence: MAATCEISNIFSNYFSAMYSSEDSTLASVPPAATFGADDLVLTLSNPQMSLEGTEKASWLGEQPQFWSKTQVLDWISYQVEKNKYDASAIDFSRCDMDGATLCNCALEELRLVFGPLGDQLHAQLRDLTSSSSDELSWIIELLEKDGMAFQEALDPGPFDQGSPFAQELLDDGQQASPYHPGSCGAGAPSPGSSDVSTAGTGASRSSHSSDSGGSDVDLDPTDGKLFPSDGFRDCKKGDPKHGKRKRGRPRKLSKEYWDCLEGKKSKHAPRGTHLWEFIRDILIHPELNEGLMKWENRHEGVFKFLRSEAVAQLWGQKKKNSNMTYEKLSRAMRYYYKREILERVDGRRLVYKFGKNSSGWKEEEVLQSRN
# In short: as §1
# [5] = target: ETV1 (Homo sapiens, UniProt P50549 1-477)
# ETV1, sequence (P50549 whole entry): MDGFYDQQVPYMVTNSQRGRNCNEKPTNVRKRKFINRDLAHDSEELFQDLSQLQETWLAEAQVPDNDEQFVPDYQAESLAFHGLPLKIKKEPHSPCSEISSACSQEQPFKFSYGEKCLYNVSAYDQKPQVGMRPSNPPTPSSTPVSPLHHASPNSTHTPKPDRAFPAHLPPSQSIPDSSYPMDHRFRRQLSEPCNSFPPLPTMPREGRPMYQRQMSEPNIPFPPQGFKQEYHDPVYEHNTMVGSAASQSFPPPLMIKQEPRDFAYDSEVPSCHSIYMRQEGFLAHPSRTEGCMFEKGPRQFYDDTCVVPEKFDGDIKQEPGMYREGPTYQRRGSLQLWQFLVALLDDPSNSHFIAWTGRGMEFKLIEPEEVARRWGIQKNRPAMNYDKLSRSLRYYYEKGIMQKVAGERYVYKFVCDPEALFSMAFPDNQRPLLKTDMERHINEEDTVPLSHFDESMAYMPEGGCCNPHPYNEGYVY
# In short: as §1
# [6] = target: T3, ERF (Homo sapiens, UniProt P50548 1-548)
# T3 sequence: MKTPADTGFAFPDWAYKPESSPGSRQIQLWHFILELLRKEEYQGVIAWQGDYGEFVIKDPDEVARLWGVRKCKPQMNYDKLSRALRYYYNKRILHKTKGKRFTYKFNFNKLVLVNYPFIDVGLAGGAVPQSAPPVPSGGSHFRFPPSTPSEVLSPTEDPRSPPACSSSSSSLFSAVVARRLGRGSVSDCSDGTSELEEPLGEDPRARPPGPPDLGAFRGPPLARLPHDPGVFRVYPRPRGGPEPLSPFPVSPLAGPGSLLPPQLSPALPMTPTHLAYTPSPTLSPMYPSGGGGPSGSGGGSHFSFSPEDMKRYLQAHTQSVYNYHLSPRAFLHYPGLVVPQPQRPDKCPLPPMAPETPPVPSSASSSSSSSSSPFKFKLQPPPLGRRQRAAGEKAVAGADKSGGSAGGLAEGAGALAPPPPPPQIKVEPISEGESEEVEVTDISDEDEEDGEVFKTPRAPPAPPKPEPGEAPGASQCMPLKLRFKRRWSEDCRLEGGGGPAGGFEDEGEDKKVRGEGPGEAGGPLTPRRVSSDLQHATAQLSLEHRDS
# In short: as §1
# [7] = target: T4, ETS2 (Homo sapiens, UniProt P15036 1-469)
# T4 sequence: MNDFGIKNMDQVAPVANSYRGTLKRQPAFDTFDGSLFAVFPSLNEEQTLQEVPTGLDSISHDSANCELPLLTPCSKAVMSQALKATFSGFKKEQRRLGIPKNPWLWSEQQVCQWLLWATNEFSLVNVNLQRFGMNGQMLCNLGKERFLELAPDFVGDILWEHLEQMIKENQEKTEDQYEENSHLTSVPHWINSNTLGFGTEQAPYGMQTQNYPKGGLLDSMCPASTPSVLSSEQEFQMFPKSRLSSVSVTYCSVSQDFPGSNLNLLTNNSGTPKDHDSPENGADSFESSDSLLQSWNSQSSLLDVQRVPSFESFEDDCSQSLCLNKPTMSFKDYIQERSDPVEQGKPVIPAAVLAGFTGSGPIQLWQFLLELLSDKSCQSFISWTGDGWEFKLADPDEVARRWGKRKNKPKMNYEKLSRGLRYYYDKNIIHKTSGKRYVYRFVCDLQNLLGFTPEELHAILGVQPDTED
# In short: as §1
# [8] = target: T5, ETV7 (Homo sapiens, UniProt Q9Y603 1-341)
# T5 sequence: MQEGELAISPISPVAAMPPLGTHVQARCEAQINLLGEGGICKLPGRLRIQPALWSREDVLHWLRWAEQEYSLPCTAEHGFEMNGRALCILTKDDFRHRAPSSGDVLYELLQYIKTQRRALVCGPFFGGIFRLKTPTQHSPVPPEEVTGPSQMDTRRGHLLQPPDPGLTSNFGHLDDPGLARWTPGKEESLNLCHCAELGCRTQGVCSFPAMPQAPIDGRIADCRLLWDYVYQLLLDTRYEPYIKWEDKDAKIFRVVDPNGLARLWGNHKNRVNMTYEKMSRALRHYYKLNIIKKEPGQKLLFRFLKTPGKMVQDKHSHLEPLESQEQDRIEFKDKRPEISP
# In short: as §1
# [9] = target: T6, ETV3 (Homo sapiens, UniProt P41162-2 1-143)
# T6 sequence: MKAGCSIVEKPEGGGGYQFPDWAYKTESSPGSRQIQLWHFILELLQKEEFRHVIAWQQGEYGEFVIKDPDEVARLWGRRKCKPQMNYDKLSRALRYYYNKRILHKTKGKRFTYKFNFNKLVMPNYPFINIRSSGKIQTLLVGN
# In short: as §1
# [10] = target: ETV6 (Homo sapiens, UniProt P41212 1-452)
# ETV6, sequence (P41212 whole entry): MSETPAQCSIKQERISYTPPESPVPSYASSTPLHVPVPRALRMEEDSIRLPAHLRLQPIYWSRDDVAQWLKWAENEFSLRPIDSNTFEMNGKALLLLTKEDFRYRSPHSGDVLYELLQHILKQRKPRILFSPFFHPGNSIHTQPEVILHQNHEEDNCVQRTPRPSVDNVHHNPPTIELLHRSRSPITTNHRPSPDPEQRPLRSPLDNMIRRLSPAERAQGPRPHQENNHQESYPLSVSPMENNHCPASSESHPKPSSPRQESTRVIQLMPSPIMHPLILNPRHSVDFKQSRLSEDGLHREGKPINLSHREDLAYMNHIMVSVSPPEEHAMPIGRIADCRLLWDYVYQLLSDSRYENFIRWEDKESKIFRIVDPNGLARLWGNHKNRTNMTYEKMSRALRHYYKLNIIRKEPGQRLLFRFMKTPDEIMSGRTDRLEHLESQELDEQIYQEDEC
# In short: as §1
sequence,measurement,setting,value
GTGTCC,binding signal,[1],"1.16 fold enrichment (6-mer frequency, TF over GST control)"
same,binding signal,[2],"1.08 fold enrichment (6-mer frequency, TF over GST control)"
same,binding signal,[3],"1.19 fold enrichment (6-mer frequency, TF over GST control)"
same,binding signal,[4],"1.22 fold enrichment (6-mer frequency, TF over GST control)"
same,binding signal,[5],"1.02 fold enrichment (6-mer frequency, TF over GST control)"
same,binding signal,[6],"1.06 fold enrichment (6-mer frequency, TF over GST control)"
same,binding signal,[7],"1.16 fold enrichment (6-mer frequency, TF over GST control)"
same,binding signal,[8],"1.22 fold enrichment (6-mer frequency, TF over GST control)"
same,binding signal,[9],"1.2 fold enrichment (6-mer frequency, TF over GST control)"
same,binding signal,[10],"1.02 fold enrichment (6-mer frequency, TF over GST control)"
